# Test results reported in PubChem BioAssay.
# Records with an inconclusive call do not appear. Activity calls are given as the source filed them. Rule as the data show it, unless noted: active = inhibition above about 80%; inactive = the rest.
# Assays:
# [1] = target: ATP-dependent translocase ABCB1 (Homo sapiens) (UniProt P08183); assay: P-glycoprotein substrate transport blockade – cell-based (AID 377; in the data active = fluorescence slope change above about 50%); conditions: MDR1-expressing cells, fluorescent substrate accumulation slope; stronger effect = higher value; concentration not given here
# Chain of ATP-dependent translocase ABCB1 (Homo sapiens) (P08183 whole entry, looked up): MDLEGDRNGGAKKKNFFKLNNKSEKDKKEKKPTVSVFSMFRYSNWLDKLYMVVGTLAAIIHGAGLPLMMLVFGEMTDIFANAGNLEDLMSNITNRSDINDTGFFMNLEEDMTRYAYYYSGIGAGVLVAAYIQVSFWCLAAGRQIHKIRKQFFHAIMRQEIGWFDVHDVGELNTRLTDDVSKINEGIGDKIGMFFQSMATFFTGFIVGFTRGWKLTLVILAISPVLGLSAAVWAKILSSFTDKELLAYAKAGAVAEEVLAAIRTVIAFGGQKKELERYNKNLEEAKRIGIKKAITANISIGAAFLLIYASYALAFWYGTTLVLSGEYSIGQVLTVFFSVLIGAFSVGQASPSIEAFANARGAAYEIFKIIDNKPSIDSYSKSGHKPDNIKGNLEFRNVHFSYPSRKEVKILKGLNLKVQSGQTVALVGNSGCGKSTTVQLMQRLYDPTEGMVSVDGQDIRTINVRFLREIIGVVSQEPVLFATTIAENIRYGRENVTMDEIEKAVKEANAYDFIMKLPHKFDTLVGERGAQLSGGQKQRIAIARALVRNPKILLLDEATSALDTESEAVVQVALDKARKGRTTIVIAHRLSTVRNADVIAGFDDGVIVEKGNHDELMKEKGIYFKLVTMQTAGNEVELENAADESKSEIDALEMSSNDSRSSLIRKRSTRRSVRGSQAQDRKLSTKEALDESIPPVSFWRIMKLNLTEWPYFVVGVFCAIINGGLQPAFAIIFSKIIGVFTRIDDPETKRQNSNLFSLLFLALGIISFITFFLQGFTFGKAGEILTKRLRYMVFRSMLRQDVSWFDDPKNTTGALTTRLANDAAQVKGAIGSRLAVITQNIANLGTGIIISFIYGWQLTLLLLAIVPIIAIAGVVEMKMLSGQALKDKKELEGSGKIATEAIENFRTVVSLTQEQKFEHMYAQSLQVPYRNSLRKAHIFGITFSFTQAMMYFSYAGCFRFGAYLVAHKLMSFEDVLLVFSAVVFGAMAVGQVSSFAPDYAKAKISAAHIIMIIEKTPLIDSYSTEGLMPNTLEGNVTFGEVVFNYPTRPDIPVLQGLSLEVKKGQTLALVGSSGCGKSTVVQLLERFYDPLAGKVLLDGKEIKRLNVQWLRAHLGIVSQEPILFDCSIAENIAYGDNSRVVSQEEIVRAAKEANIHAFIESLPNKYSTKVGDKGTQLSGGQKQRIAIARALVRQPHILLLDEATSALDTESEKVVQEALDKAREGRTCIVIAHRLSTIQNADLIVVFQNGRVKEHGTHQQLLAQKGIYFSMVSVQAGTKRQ
# [2] = compounds altering circadian rhythm period length – cell-based, LOPAC library, luminescence reporter (AID 2774; call rule not given here;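 also: values are relative to mean of DMSO wells on each plate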); conditions: circadian reporter cells, at 7 µM, actives lie on both sides
# [3] = blockers of polyQ-driven CASP3 activation – cell-based (AID 1583); conditions: polyglutamine-induced caspase-3 activation, cell assay; stronger effect = higher value;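 tested at 10 µM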
# [4] = yeast 75Q aggregation reduction – 75Q-TubU reporter (AID 1593); conditions: Yeast 75Q polyglutamine aggregation reporter
# [5] = blockers of cellular phospholipid synthesis – cell-based, LOPAC library, screen 4, primary screen (AID 1347384; call rule not given here); conditions: animal cells, phospholipid biosynthesis inhibition screen; at 10 µM
# [6] = system: Hepatitis C virus NS3 helicase; assay: blockers of NS3h binding to ssDNA – biochemical, fluorescence polarization, LOPAC1280 library, primary screen (AID 687035; in the data active = inhibition above about 37%); conditions: Purified HCV NS3 helicase, Cy5-dT15 ssDNA binding fluorescence polarization; stronger effect = higher value; concentration not given here
# [7] = compounds altering Cy5-DNA-NS3h complex signal – biochemical, LOPAC1280, artefact control for HCV NS3 helicase inhibitor project (AID 687037; call rule not given here); conditions: Cy5-DNA-NS3h complex fluorescence interference counterscreen
# [8] = compounds altering HSF1 focus formation in cells – imaging, Selleck Cancer Library (AID 1347162; in the data active = plate-normalised HSF1 focus index below about 0.46); conditions: human cells, HSF1 nuclear foci imaging, at 10 µM; SSMD: measured here: HSF1 foci SSMD mean; cell count: measured here: cell number; plate-normalised HSF1 focus index: stronger effect = lower value
# [9] = EMT-state selective cytotoxicity in co-culture – imaging, PC-3E GFP, TEM4-18 mCherry, primary screen (AID 1345086;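 active = compounds killing one labelled cell type while sparing the other, by normalised counts and ratio limits, not self-fluorescent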;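 as to all read-outs here: cells exposed to compound for 72 h before imaging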;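 as to red/green cell ratio (normalised): normalised mesenchymal count divided by normalised epithelial count so high means epithelial killing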); conditions: PC-3E GFP / TEM4-18 mCherry co-culture, imaging cell counts, at 1 µM; for red/green cell ratio (normalised): actives lie on both sides, counts scaled to control wells, 1 = unselective
# [10] = growth inhibition, single agents and combos, LFS_MB_1R, cell-based, cisplatin or BGB combos, synergistic combos for chromothripsis tumors (AID 1671452); conditions: LFS_MB_1R medulloblastoma cells, stronger effect = higher value;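 also: cells exposed for 96 hours before readout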
# [11] = growth inhibition, single agents and combos, CRL2098, cell-based, BGB or cisplatin IC20 combos, synergistic combos for chromothripsis tumors (AID 1671454); conditions: CRL2098 osteosarcoma cells, drug combinations, stronger effect = higher value;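 also: cells exposed for 96 h before readout; 0% = vehicle DMSO and 100% = killing by high DMSO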
# [12] = growth inhibition, single agents and combos, HD-MB03, cell-based, BGB or cisplatin IC20 combos, synergistic combos for chromothripsis tumors (AID 1671455; in the data active = inhibition above about 83%;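 also: 0% = vehicle DMSO and 100% = high DMSO as cytotoxic control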); conditions: HD-MB03 medulloblastoma cells, stronger effect = higher value
# [13] = growth inhibition, single agents and combos, UWB1.289, cell-based, BGB or cisplatin combos, synergistic combos for chromothripsis tumors (AID 1671456); conditions: UWB1.289 ovarian carcinoma cells, stronger effect = higher value;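 also: cells exposed to compound for four days; 0% = vehicle DMSO and 100% = killing by high DMSO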
# [14] = growth inhibition, single agents and combos, LFS_MB_2R, cell-based, cisplatin combos, synergistic combos for chromothripsis tumors (AID 1671457); conditions: LFS_MB_2R medulloblastoma cells, stronger effect = higher value;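 also: cells exposed to compound for four days before readout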
# [15] = growth inhibition, MDA-MB-436, cell-based, BGB or cisplatin combos, synergistic combos for chromothripsis tumors (AID 1671458; call rule not given here;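 also: cells exposed for 96 hours; 0% = vehicle DMSO and 100% = killing by high DMSO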); conditions: MDA-MB-436 breast carcinoma growth inhibition, drug combinations, stronger effect = higher value
# [16] = UWB1.289_BRCA1 ovarian cancer growth, cell-based, BGB or cisplatin combinations (AID 1671459); conditions: UWB1.289 BRCA1 ovarian carcinoma, drug combinations, stronger effect = higher value
# [17] = drug combination toxicity in non-malignant astrocytes – cell-based, BGB or cisplatin IC20 combos, cytotoxicity control for chromothriptic childhood tumor combination screen (AID 1671460); conditions: Human astrocytes, viability inhibition, drug combinations, at 0.5 µM, stronger effect = higher value;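 also: cells exposed to compounds for 96 hours before viability readout; 0% = vehicle and 100% = killing control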
# [18] = BT084 cell growth, single and combined drugs, ICGC_MB145, cisplatin and BGB IC40 combos (AID 1671461); conditions: BT084 medulloblastoma cells, drug combinations, stronger effect = higher value;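 also: cells exposed to drugs for 96 hours; 0% = vehicle DMSO and 100% = high DMSO full killing control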
# [19] = RCMB18 cell growth, single agent and combined, cisplatin and BGB IC40 combos (AID 1671462); conditions: RCMB18 medulloblastoma cells, stronger effect = higher value;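 also: cells exposed to compound for four days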
# [20] = CRL1545 cell growth, single agent and combined, cisplatin and BGB IC20 combos (AID 1671464); conditions: CRL1545 osteosarcoma cells, stronger effect = higher value;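 also: cells exposed to compound for 96 hours before readout; 0% = vehicle DMSO and 100% = high DMSO killing control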
# [21] = measured here: epithelial PC-3E GFP cell survival
# [22] = measured here: mesenchymal TEM4-18 mCherry cell survival
# [23] = measured here: combination with BGB IC40, at 0.05 µM
# [24] = measured here: combination with cisplatin, at 0.5 µM
# [25] = measured here: combination with cisplatin, at 5 µM
# [26] = measured here: combination with BGB at IC20, at 0.5 µM
# [27] = measured here: combination with cisplatin at IC20, at 0.5 µM
# [28] = measured here: combo with BGB at IC20, at 0.5 µM
# [29] = measured here: combo with cisplatin at IC20, at 0.5 µM
# [30] = measured here: inhibition with BGB combination, at 0.05 µM
# [31] = measured here: inhibition with cisplatin combination, at 0.05 µM
# [32] = measured here: BGB combination, at 0.5 µM
# [33] = measured here: BGB combination, at 5 µM
# [34] = measured here: cisplatin combination, at 0.5 µM
# [35] = measured here: cisplatin combination, at 5 µM
# [36] = BGB combination, concentration series, at 5 µM
# [37] = cisplatin combination, concentration series, at 5 µM
# [38] = measured here: combo with BGB IC20
# [39] = measured here: combo with cisplatin IC20
# [40] = cisplatin combination, at 0.5 µM
# [41] = measured here: BGB IC40 combination 0.05 uM, at 0.05 µM
# [42] = measured here: BGB IC40 combination, at 0.05 µM
# [43] = measured here: with BGB IC20 combination, at 0.5 µM
# [44] = measured here: with cisplatin IC20 combination, at 0.5 µM
smiles,measurement,setting,value
CN1CCCN(C(c2ccccc2)c2ccc(Cl)cc2)CC1 (stereo unspecified),fluorescence slope change,[1],122% (active)
CC(C)NC[C@@H](O)COc1ccc(CC(N)=O)cc1,period change,[2],0.075 h (inactive)
Cc1c(-c2ccccc2)oc2c(C(=O)OCCN3CCCCC3)cccc2c1=O,fluorescence slope change,[1],112% (active)
CCc1cccc(CC)c1NC(=O)CN(CC(=O)O)CC(=O)O,fluorescence slope change,[1],-10% (inactive)
NC(=O)OCC(O)COc1ccc(Cl)cc1 (stereo unspecified),fluorescence slope change,[1],58.8% (active)
CN1CCCC(CC2c3ccccc3Sc3ccccc32)C1 (stereo unspecified),fluorescence slope change,[1],182% (active)
OC(CCCN1CCCCC1)(c1ccccc1)c1ccccc1,fluorescence slope change,[1],71.6% (active)
CN1CCN(CCCN2c3ccccc3Sc3ccc(S(=O)(=O)N(C)C)cc32)CC1,fluorescence slope change,[1],52.4% (active)
C1CCN2C[C@@H]3C[C@@H](CN4CCCC[C@@H]34)[C@H]2C1,fluorescence slope change,[1],10.6% (inactive)
Clc1cc(Cl)c(OCC#CI)cc1Cl,inhibition,[3],55.6%
same,score,[4],-0.06
CCC1C(=O)OCC1Cc1cncn1C (stereo unspecified),outcome,[5],inactive
O=P(O)(O)C(Cl)(Cl)P(=O)(O)O,outcome,[5],inactive
Nc1c[n+](N2CCOCC2)no1,outcome,[5],inactive
CCOc1ccccc1OCC1CNCCO1 (stereo unspecified),fluorescence slope change,[1],51.5% (active)
same,inhibition,[3],-5.29%
same,score,[4],1.39
O=C1NCN(c2ccccc2)C12CCN(CCCC(c1ccc(F)cc1)c1ccc(F)cc1)CC2,period change,[2],-0.085 h (inactive)
same,inhibition,[6],0% (inactive)
same,fluorescence ratio (interference),[7],1 (inactive)
same,outcome,[5],inactive
CN1CC[C@H](c2c(O)cc(O)c3c(=O)cc(-c4ccccc4Cl)oc23)[C@H](O)C1,SSMD,[8],1.33
same,cell count,[8],6730
same,plate-normalised HSF1 focus index,[8],1.07 (inactive)
CN(C)CCCO[C@@H]1[C@H]2OC(C)(C)O[C@H]2O[C@@H]1C(O)CO (stereo partly specified),period change,[2],-0.08 h (inactive)
same,inhibition,[6],-4% (inactive)
same,fluorescence ratio (interference),[7],1 (inactive)
CCCn1cnc2c1c(=O)n(CCCCC(C)=O)c(=O)n2C,period change,[2],0.185 h (inactive)
same,inhibition,[6],1% (inactive)
same,fluorescence ratio (interference),[7],1 (inactive)
same,red/green cell ratio (normalised),[9],0.84 (inactive)
same,normalised cell number,[9]; [21],1.14
same,normalised cell number,[9]; [22],0.96
C[C@]12CCC(=O)C=C1CC[C@H]1[C@@H]3CC[C@](O)(C(=O)CO)[C@@]3(C)C[C@H](O)[C@@]12F,fluorescence slope change,[1],9.8% (inactive)
CCN(CC)C(=O)c1cccnc1,red/green cell ratio (normalised),[9],1.14 (inactive)
same,normalised cell number,[9]; [21],0.99
same,normalised cell number,[9]; [22],1.13
CN1C[C@@H]2C[C@H]1CN2c1cc2c(cc1F)c(=O)c(C(=O)O)cn2C1CC1,inhibition,[10]; at 0.5 µM,-32.5% (inactive)
same,inhibition,[10]; [23],-27.6%
same,inhibition,[10]; [24],-60%
same,inhibition,[10]; [25],-44.9%
same,inhibition,[11]; at 0.5 µM,-70.8% (inactive)
same,inhibition,[11]; [26],-121%
same,inhibition,[11]; [27],-50%
same,inhibition,[12]; at 0.5 µM,-14.8% (inactive)
same,inhibition,[12]; [28],-11.6%
same,inhibition,[12]; [29],-20.6%
same,inhibition,[13]; at 0.5 µM,-14.3% (inactive)
same,inhibition,[13]; [30],-14.8%
same,inhibition,[13]; [31],-20.1%
same,inhibition,[14]; at 0.5 µM,-7.92% (inactive)
same,inhibition,[14]; [24],-3.36%
same,inhibition,[14]; [25],-96.9%
same,inhibition,[15]; at 0.5 µM,-9.69% (inactive)
same,inhibition,[15]; [32],1.19%
same,inhibition,[15]; [33],-5.03%
same,inhibition,[15]; [34],-28.1%
same,inhibition,[15]; [35],-7.33%
same,inhibition,[16]; [36],-23.3%
same,inhibition,[16]; at 0.5 µM,-16% (inactive)
same,inhibition,[16]; [37],2.38%
same,inhibition,[17],-25.7% (inactive)
same,inhibition,[17]; [38],-14.8%
same,inhibition,[17]; [39],-51.5%
same,inhibition,[18]; at 0.5 µM,-14.9% (inactive)
same,inhibition,[18]; [40],-11.4%
same,inhibition,"[18]; cisplatin combination, at 5 µM",-13.9%
same,inhibition,[18]; [41],0.828%
same,inhibition,"[18]; single agent, at 5 µM",-12.4%
same,inhibition,[19]; at 0.5 µM,-27.5% (inactive)
same,inhibition,"[19]; cisplatin combo, at 5 µM",-18.3%
same,inhibition,[19]; [42],-12.7%
same,inhibition,[19]; [24],-81.8%
same,inhibition,"[19]; single agent, at 5 µM",-17.7%
same,inhibition,[20]; at 0.5 µM,-62.9% (inactive)
same,inhibition,[20]; [43],-46.3%
same,inhibition,[20]; [44],-75.1%
same,inhibition,"[20]; single agent, at 0.05 µM",-30.1%
same,inhibition,"[20]; single agent, at 5 µM",-48.9%
Cc1ccc2nc(N)[nH]c(=O)c2c1Sc1ccncc1,inhibition,[10]; at 0.5 µM,-7.14% (inactive)
same,inhibition,[10]; [23],-4.51%
same,inhibition,[10]; [24],-35.9%
same,inhibition,[10]; [25],0.93%
same,inhibition,[11]; at 0.5 µM,-63.7% (inactive)
same,inhibition,[11]; [26],-72.3%
same,inhibition,[11]; [27],-84.4%
same,inhibition,[12]; at 0.5 µM,-15.4% (inactive)
same,inhibition,[12]; [28],-11.9%
same,inhibition,[12]; [29],-25.1%
same,inhibition,[13]; at 0.5 µM,-17.5% (inactive)
same,inhibition,[13]; [30],4.97%
same,inhibition,[13]; [31],-23%
same,inhibition,[14]; at 0.5 µM,-12.4% (inactive)
same,inhibition,[14]; [24],-25.9%
same,inhibition,[14]; [25],-11.5%
same,inhibition,[15]; at 0.5 µM,-7.12% (inactive)
same,inhibition,[15]; [32],-5.47%
same,inhibition,[15]; [33],11%
same,inhibition,[15]; [34],-13.7%
same,inhibition,[15]; [35],37.3%
same,inhibition,[16]; [36],-8.1%
same,inhibition,[16]; at 0.5 µM,-23.6% (inactive)
same,inhibition,[16]; [37],-9.76%
same,inhibition,[17],-6.91% (inactive)
same,inhibition,[17]; [38],-8.77%
same,inhibition,[17]; [39],-12.3%
same,inhibition,[18]; at 0.5 µM,3.52% (inactive)
same,inhibition,[18]; [40],-1.35%
same,inhibition,"[18]; cisplatin combination, at 5 µM",-137%
same,inhibition,[18]; [41],-7.71%
same,inhibition,"[18]; single agent, at 5 µM",6.61%
same,inhibition,[19]; at 0.5 µM,-22.7% (inactive)
same,inhibition,"[19]; cisplatin combo, at 5 µM",-4.62%
same,inhibition,[19]; [42],-25.2%
same,inhibition,[19]; [24],-45.9%
same,inhibition,"[19]; single agent, at 5 µM",12.6%
same,inhibition,[20]; at 0.5 µM,-26.5% (inactive)
same,inhibition,[20]; [43],-34.6%
same,inhibition,[20]; [44],-24.4%
same,inhibition,"[20]; single agent, at 0.05 µM",-59.1%
same,inhibition,"[20]; single agent, at 5 µM",-14.1%
